# Data published in PubChem BioAssay AID1578 (Sanford-Burnham Center for Chemical Genomics, 2009).
# “And” between values parts separate entries of the source, which are not always exact repeats. Identical values can stand only once. Among all 290,000 compounds or so, about 3,000 (1%) were called active. This is one part of a sample in which actives are shown more often than they occur. Rule as the data show it: active = inhibition mostly above about 36% (no sharp cut-off); inactive = mostly below about 34%.
# Assay: inhibition of NOD1-driven NF-kB reporter – cell-based, luminescence, uHTS, primary screen (AID 1578);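 also: HEK-293T reporter cells stimulated with the NOD1 agonist gamma-tri-DAP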
# Conditions: NOD1-driven NF-kB luciferase reporter cells, at 4 µM, hits give high values
row,Compound,inhibition
1,CCc1ccc2c(c1)C1(NN=C(c3ccc(C)cc3)S1)C(=O)N2 (centres undefined),15.2% (inactive)
2,CC(C)(C)C(=O)NC1=NN(c2c(Cl)cc(Cl)cc2Cl)C(=O)C1,-19.7% (inactive)
3,N/C(=N\OC(=O)c1ccccc1Cl)c1ccccn1,54.7% (active)
4,CC1(C)C(=O)CC[C@]2(C)C3C(=O)C=C4[C@H]5C[C@@](C)(C(=O)O)CC[C@]5(C)CC[C@]4(C)[C@]3(C)CC[C@@H]12 (some centres undefined),-7.3% (inactive)
5,CCOc1ccccc1C1C(C#N)=C(N)Oc2cc(C)n(Cc3ccccn3)c(=O)c21 (centres undefined),4.8% (inactive)
6,COc1ccc(NC(=O)c2cc(-c3cc(OC)c(OC)c(OC)c3)nc3ccccc23)cc1OC,43.8% (inactive)
7,CCCCCCN1Cc2ccccc2C1,5.4% (inactive)
8,COCCn1c(C)cc(C2=NNC(=Nc3ccc(Cl)cc3Cl)SC2)c1C,13.9% (inactive)
9,CNc1ccn(C2CCCO2)c(=O)n1 (centres undefined),1.2% (inactive)
10,COc1ccc(C(=O)Nc2ccc3c(c2)C(=O)N(C)C3=O)cc1OC,-3.5% (inactive)
11,Cc1noc(C)c1C(=O)N1CCCC(N2CCN(c3cccc(C(F)(F)F)c3)CC2)C1 (centres undefined),-31.8% (inactive)
12,Cc1cccc(N/C(=N/S(=O)(=O)c2ccccc2)c2ccccc2)n1,-38% (inactive)
13,Brc1ccc(/C=N/Nc2ccc3ccccc3n2)cc1,-39.3% (inactive)
14,COc1cccc(CNC(=O)CN(C)S(=O)(=O)c2cccc3cccnc23)c1,-2.3% (inactive)
15,Oc1ccc(-c2cn3ccccc3n2)cc1,-2% (inactive)
16,CC1(C)CC(N2CCCCC2)=CC(=[N+]2CCCCC2)C1,36.9% (inactive)
17,Cc1cc(C)n(C(=O)CNC(=O)c2ccccc2Br)n1,-28.7% (inactive)
18,COC(=O)C1CC23C=CCN4CCC5(c6ccccc6NC15C2C)C43 (centres undefined),46.8% (active)
19,CCn1c(=O)c(C(=O)CC#N)c(N)n(Cc2ccccc2)c1=O,-11.1% (inactive)
20,O=C(CN1C(=O)c2ccccc2C1=O)Nc1cc([N+](=O)[O-])ccc1O,-38.7% (inactive)
21,COc1ccc2nc(C)cc(SCC(=O)O)c2c1,-24.8% (inactive) and -30.8% (inactive)
22,COc1cccc(C2C(C#N)=C(N)Oc3cc(C)n(Cc4ccccn4)c(=O)c32)c1OC (centres undefined),-19.6% (inactive)
23,Cc1ccc(COc2ccsc2C(=O)NNC(N)=S)cc1,-29.4% (inactive)
24,O=C(CCCN1C(=O)/C(=C/c2cccs2)SC1=S)Nc1cccc(C(=O)O)c1,-20.6% (inactive)
25,N/C(=N\OC(=O)c1ccc(Cl)cc1Cl)c1ccccn1,51.2% (active)

row,Compound,inhibition
1,CC(=O)Nc1ccc(OCc2nnc(-c3ccc(Cl)cc3)o2)cc1,-27.9% (inactive)
2,Cc1nn(-c2ccccc2)c2c1P(=O)(O)/C(=C1\N(C)c3ccccc3C1(C)C)C=N2,-9% (inactive)
3,Cc1ccc(-c2nc3n(n2)Cc2ccccc2-3)cc1,-27.4% (inactive)
4,Cc1cccc(N2CCN(C(=O)c3cc(S(=O)(=O)N4CCOCC4)cn3C)CC2C)c1 (centres undefined),-17.7% (inactive)
5,CC(=O)c1c(C)[nH]c(C(=O)Nc2ccccc2Cl)c1C,-16.6% (inactive)
6,c1ccc(-c2nnsc2-c2ccccc2)cc1,6.7% (inactive)
7,O=C(CSc1c(F)c(F)cc(F)c1F)Nc1ccc(C2SCCS2)cc1,-7.2% (inactive)
8,CC1(C)CC2CC(C)(CN2c2ncnc3ccc(Br)cc23)C1 (centres undefined),39.1% (inactive)
9,Cc1c(C(=O)O)[nH]c2c1C(=O)CC(c1ccccc1)C2 (centres undefined),-0.4% (inactive)
10,O=C(O)CC(C(=O)O)N1C(=O)/C(=C/C=C/c2ccco2)SC1=S (centres undefined),-8.8% (inactive)
11,CCC1CCCCN1S(=O)(=O)c1ccc(S(=O)(=O)N(Cc2cccs2)C2CC2)cc1 (centres undefined),7.6% (inactive)
12,Cc1ccc(S(=O)(=O)N2CCN(C(=O)CSC3CCCC3)CC2)c(C)c1,-8.8% (inactive)
13,O=C(O)/C=C/C(=O)NC1CCS(=O)(=O)C1 (centres undefined),99.9% (active)
14,CCCc1cc(=O)n2[nH]c(NC(=O)c3ccco3)nc2n1,1.1% (inactive)
15,COc1ccc2nc(N3CCCCC3)c(C#N)cc2c1,-123% (inactive)
16,Cc1nc(SCC(=O)NCc2ccco2)c2oc3ccccc3c2n1,-2.6% (inactive)
17,CCOc1ccc(NC(=O)NC(C)CC)cc1 (centres undefined),31.5% (active)
18,Cc1cc(C(F)(F)F)nn1CC(=O)NCc1ccco1,-18% (inactive)
19,CCN(CC)S(=O)(=O)c1ccc(N2CCOCC2)c(NC(=O)c2ccc3ccccc3c2)c1,-17% (inactive)
20,COc1cc2c(C(=O)NCCN(C)C)cn(CC(C)C)c(=O)c2cc1OC,1.3% (inactive)
21,Cc1cc(C(=O)O)sc1C,-16.5% (inactive)
22,O=c1c2ccccc2cnn1Cc1ccc(Br)cc1F,-29.7% (inactive)
23,CCOC(=O)c1c(NC(=O)CSc2nnc(C)c(=O)[nH]2)sc(C)c1C,17.3% (inactive)
24,O=C(Nc1cc(S(=O)(=O)N2CCOCC2)ccc1N1CCOCC1)C1CCCO1 (centres undefined),-32.9% (inactive)
25,CC1=C(C(=O)OCc2ccccc2)C(c2ccccc2OC(F)F)NC(=O)N1 (centres undefined),11.1% (inactive)

row,Compound,inhibition
1,CC(=O)OC[C@H]1O[C@@H](O/N=C(\C)CCN2CCCCc3nc(C)c(C)cc32)[C@H](OC(C)=O)[C@@H](OC(C)=O)[C@@H]1OC(C)=O,-2.5% (inactive)
2,N#C/C(=C(/O)c1ccc([N+](=O)[O-])s1)c1nc2ccccc2[nH]1,71.6% (active)
3,COc1ccc(C(C(=O)NC2CCCCC2)N(C(=O)c2ccco2)c2ccccc2C(C)=O)cc1OC (centres undefined),-17.6% (inactive)
4,COc1cc(O)cc(O)c1C(=O)/C=C/c1ccccc1,49.8% (active)
5,C=CCCC(=O)NC1CC(C)(C)Cc2c1cnn2-c1ccc(OC)cc1 (centres undefined),-7% (inactive)
6,CCCCCCc1cc2cc(C(=O)Nc3ccccc3OC)c(=O)oc2cc1O,-4.9% (inactive)
7,Cc1nsc(Nc2ccccc2)c1C#N,16.5% (inactive)
8,CCOc1ccccc1NC(=S)NC(=O)C1CCCCC1,-8% (inactive)
9,COc1cccc(CNC(=O)COc2ccc(C(=O)c3ccccc3)cc2)c1,4% (inactive)
10,CC(C)(C)OC(=O)CNC(=O)c1nc[nH]c1C(=O)NCc1ccc(CNC(=O)OC(C)(C)C)cc1,-14.2% (inactive)
11,N=c1oc2ccc(Cl)cc2cc1C(=O)Nc1ccc(F)cc1,-7.8% (inactive)
12,CC(=O)c1c(C)nn(CC(O)COc2ccc3ccccc3c2)c1C (centres undefined),-16.4% (inactive)
13,Clc1ccc(CSc2ncccn2)cc1,-34.4% (inactive)
14,CC(C)[C@@H]1COC(c2cccc(C3=N[C@H](C(C)C)CO3)n2)=N1,11.3% (inactive)
15,Cc1ccc(NC(=O)c2ccccc2N(C)S(=O)(=O)c2ccccc2)c(C)c1,-8.8% (inactive)
16,COc1ccc(C(=O)NCCOC(C)C)cc1OC1CCN(C(C)=O)CC1,-13.7% (inactive)
17,Cc1ccc2[nH]c3c(c2c1)CCCC3C(N)=O (centres undefined),-44.3% (inactive)
18,Oc1ccc(N=Nc2ccc3c(c2)OCO3)c2ccccc12,109% (active)
19,Oc1[nH]c2ccc(Br)cc2c1N=NC(=S)N1CCOCC1,99% (active)
20,Cc1oncc1C(=O)N1CCCC(CO)(Cc2ccc(F)cc2F)C1 (centres undefined),-6.9% (inactive)
21,O=C(CCCCl)Nc1c2c(nn1-c1ccccc1)CSC2,-34.6% (inactive)
22,COc1cc(CN2CCCN(C)CC2)cc([N+](=O)[O-])c1O,-23.1% (inactive)
23,COc1cccc2c1C(=O)c1c(O)c3c(c(O)c1C2=O)C[C@@](O)(C(C)=O)C[C@@H]3O[C@H]1C[C@H](N)[C@H](O)[C@H](C)O1,108% (active)
24,C/C(Nc1ccccc1)=C(/C#N)C(N)=O,-14.6% (inactive)
25,O=C(c1ccccc1)N1CCCCC(S(=O)(=O)c2ccccc2)C1=O (centres undefined),19.8% (inactive)

row,Compound,inhibition
1,COC(=O)c1ccc(CSc2cc(C)c3cc(C)cc(C)c3n2)o1,48.3% (active)
2,CCN1C(=O)S/C(=C/c2ccc(Sc3nc4ccccc4[nH]3)o2)C1=O,38.6% (inactive)
3,Cc1cccc(C(=O)N2CCN=C2SCc2ccc([N+](=O)[O-])cc2)c1,41.9% (active)
4,CC[n+]1c(/C=C2\C=C(C)CC(C)(C)C2)sc2ccccc21,20.8% (inactive)
5,COc1cc(/C=C2\CC/C(=C\c3cc(OC)c(OC)c(OC)c3)C2=O)cc(OC)c1OC,23% (inactive)
6,COC(=O)c1cn(CCOc2ccccc2)c2ccccc12,-11.9% (inactive)
7,CCC(=O)Nc1nc2nc(C)cc(=O)n2[nH]1,57.1% (active)
8,Fc1ccc(-c2ccc(/C=N\n3cnnc3)o2)cc1Cl,1.3% (inactive)
9,Clc1ccc(-n2nnc(-c3nccs3)n2)cc1Cl,110% (active)
10,O=C(Nc1ccccc1C(=O)O)c1ccc(Br)c(S(=O)(=O)NCc2ccccc2)c1,-0.6% (inactive)
11,COc1ccc(NC(=O)[C@@H]2[C@@H]3C(=O)N(C4CCCCC4)C(=O)[C@@H]3C3c4ccccc4C=CN32)cc1 (some centres undefined),-4.8% (inactive)
12,COCCSc1nnc(NC(=O)Cc2ccc(OC)cc2)s1,-20.4% (inactive)
13,O=C(Cn1ncc2c([nH]c3ccccc32)c1=O)Nc1cccnc1,55.7% (active)
14,CCc1c(C)c(C#N)c2nc3ccccc3n2c1Cl,62.6% (inactive)
15,Cc1nc(SCC(=O)N2CCN(c3ccccc3)CC2)c2oc3ccccc3c2n1,33.4% (inactive)
16,CCOC(=O)c1c(CSc2ccccc2)oc2ccc(O)cc12,98.6% (active)
17,COc1ccc(S(=O)(=O)NN(C)c2nc(C(F)(F)F)nc3ccccc23)cc1,-27.6% (inactive)
18,COCCN=C1NN=C(c2cc(C)n(CC3CCCO3)c2C)CS1 (centres undefined),9.1% (inactive)
19,Clc1ccc(C2=NN(c3ccccc3)C(c3ccco3)C2)cc1 (centres undefined),-9.1% (inactive)
20,CC(C)CSC1=NSC2=NC(=O)/C(=C\c3cccs3)C(=N)N12,41.8% (inactive)
21,Cc1cc(C(=O)COc2ccc3ccc(=O)oc3c2)c(C)n1Cc1cccs1,22.1% (inactive)
22,COC(=O)CC1=NN(c2nc3ccccc3s2)C(=O)/C1=C/N(C)C,-19.7% (inactive)
23,Cc1ccsc1/C=N/NC(=O)c1cc(-c2ccncc2)nc2ccccc12,69.5% (active)
24,CC(C)CC(C(=O)N1CCc2ccccc2C1)N1C(=O)c2ccccc2C1=O (centres undefined),5.4% (inactive)
